High-throughput results as filed in PubChem BioAssay.
Rpn11 inh: inhibitors of human proteasome Rpn11; 360,000 tested, 0.59% active; inhibition, % at 20 µM; O00487; human 26S proteasome, Ub4-pepOG fluorescence polarization; 20S core pre-blocked with epoxomicin;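 active = inhibition at 20 µM, scaled to each plate's controls, above about 33%, limit read from the data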
NR3A LBD binder: modulates the human NR3A ligand-binding domain | Tm shift relative to glycine control, % at 25 µM | NR3A LBD differential scanning fluorimetry, Tm shift; 0% = protein alone, 100% = glycine-bound protein | 340,000 tested, 2.5% active;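 active = melting temperature shift of at least 10% of the positive control shift, at one fixed dose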
TPT1 inhibitor: blocks Candida albicans tRNA 2'-phosphotransferase | inhibition, % at 5 µM | 300,000 tested, 0.81% active | AID 1962 | recombinant caTPT1, FP RNA substrate dephosphorylation;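 active = inhibition above the mean of all tested compounds plus 3 SD, set per screening campaign, cut at about 24% in these data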
EBNA-1 inh: blocks EBNA-1 binding to DNA; inhibition, % at 14.8 µM; EBNA-1 DNA binding, fluorescence polarization; 300,000 tested, 0.34% active; in the data active = inhibition above about 28%
ZTA counter: blocks Epstein-Barr virus ZTA, an EBNA-1 counter-screen. ZTA-DNA binding, fluorescence polarization. 320,000 tested, 0.15% active. AID 2234. inhibition, % at 11 µM. P03206; in the data active = inhibition above about 33%
Target sequence (P03206 whole entry, looked up): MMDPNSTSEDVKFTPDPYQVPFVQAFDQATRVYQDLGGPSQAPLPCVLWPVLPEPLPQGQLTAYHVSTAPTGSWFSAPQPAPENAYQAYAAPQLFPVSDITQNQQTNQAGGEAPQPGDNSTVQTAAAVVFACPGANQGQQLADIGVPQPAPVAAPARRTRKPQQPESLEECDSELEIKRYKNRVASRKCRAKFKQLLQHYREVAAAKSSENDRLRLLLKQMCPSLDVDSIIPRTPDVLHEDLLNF
dFosB act-1: enhances mouse delta FosB homodimer DNA binding. P13346. 340,000 tested, 0.99% active. purified delta FosB, TAMRA-CDK5 oligo fluorescence polarization; percent of positive-control signal above neutral wells. AID 493131. activation, % at 25 µM;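 active = mean activation above about 17%, with every replicate also reaching it, limit read from the data, passing the limit was not always enough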
Target sequence (P13346 whole entry, looked up): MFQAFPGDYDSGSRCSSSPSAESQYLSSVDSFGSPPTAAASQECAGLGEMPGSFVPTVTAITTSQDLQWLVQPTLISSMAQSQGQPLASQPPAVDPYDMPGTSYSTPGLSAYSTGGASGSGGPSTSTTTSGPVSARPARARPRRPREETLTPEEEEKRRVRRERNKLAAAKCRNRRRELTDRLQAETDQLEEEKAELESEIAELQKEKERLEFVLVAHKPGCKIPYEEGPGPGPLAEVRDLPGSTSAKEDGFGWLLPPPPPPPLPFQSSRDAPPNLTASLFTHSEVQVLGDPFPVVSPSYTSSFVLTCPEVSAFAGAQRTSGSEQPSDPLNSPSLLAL
dFosB act-2: delta FosB (mouse) homodimer activation; shares compounds with dFosB act-1; purified delta FosB, TAMRA-CDK5 oligo fluorescence polarization; normalised: neutral wells 0, positive control 100; activation, % at 24.9 µM; 2,400 tested, under 10 active; AID 588690;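 active = highest replicate activation at or above 34% and every replicate reaching that threshold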;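 also: higher polarization means more probe DNA bound by delta FosB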
Of the large screens only hits and unclear results are named; the others gave an inactive call (follow-up assays come after a bar, where shown). Rows were chosen to be rich in hits. Some 4.5% of all compounds tested hit in one or more screens of this group.

Cc1ccc(CNC(=O)COC(=O)c2ccc(S(=O)(=O)NCc3ccco3)cc2)cc1	none (no result: TPT1 inhibitor, EBNA-1 inh)
CCOc1ccc(/C=N/NC(=O)c2cc3ccccc3cc2OC)cc1	NR3A LBD binder 24, dFosB act-1 19 | dFosB act-2 inactive
O=C(Cn1c(=O)n(Cc2ccco2)c(=O)c2ccccc21)Nc1cccc(Cl)c1	dFosB act-1 inconclusive
Cc1ccc(C(CC(=O)N2CCNCC2)c2ccccc2)c(O)c1C (stereo unspecified)	none
COc1cc(C(=O)N/N=C/c2ccc(OC(=O)c3ccccc3Cl)c(OC)c2)ccc1O	dFosB act-1 25 (no result: TPT1 inhibitor, EBNA-1 inh, ZTA counter) | dFosB act-2 inactive
CC1=C(C(=O)OCc2ccccc2)C(c2ccccc2OS(=O)(=O)c2ccc([N+](=O)[O-])cc2)NC(=O)N1CCCC(=O)O (stereo unspecified)	none
COc1cccc(NC(=O)Nc2nnc(CC(=O)NCc3ccccc3)s2)c1	dFosB act-1 38.7 | dFosB act-2 inactive
O=C(Nc1ccc(Br)cc1Br)C1CC(=O)N(Cc2ccccc2)C1 (stereo unspecified)	none
Nc1nc(SCC(=O)NCc2ccc(F)cc2)[nH]c(=O)c1NC(=O)c1ccc(Cl)cc1	dFosB act-1 33 | dFosB act-2 inactive
COc1ccc(/C=N/NC(=O)c2cc3c(ccc4ccccc43)o2)cc1OC	NR3A LBD binder 20, dFosB act-1 77 (no result: TPT1 inhibitor, EBNA-1 inh, ZTA counter) | dFosB act-2 inactive
CCN(CC)CCN(C(=O)c1ccc2ccccc2c1)c1nc2ccc(OC)cc2s1	dFosB act-1 26 | dFosB act-2 inactive
Cc1ccc(C)c(NC(=O)CCC(=O)NNC(=O)COc2cc(C)ccc2C)c1	dFosB act-1 36 | dFosB act-2 inactive
N#Cc1c(NCCN)nc(-c2ccco2)c2c1CCCC2	dFosB act-1 26 | dFosB act-2 inactive
O=C(N/N=C/c1cccnc1)c1cccc(NC(=O)c2ccc(Cl)cc2)c1	Rpn11 inh 52, NR3A LBD binder 16, dFosB act-1 32 | dFosB act-2 inactive
CN(CC(=O)Nc1ccccc1Cl)C(=O)COC(=O)c1ccc(-c2ccc(O)cc2)cc1	dFosB act-1 45 (no result: TPT1 inhibitor, EBNA-1 inh, ZTA counter) | dFosB act-2 inactive
COc1ccc2nc(NC(=O)CS(=O)(=O)Cc3ccccc3)sc2c1	dFosB act-1 74 | dFosB act-2 inactive
CC(=O)c1ccc(NC(=O)CSc2nnc(NC(=O)c3ccco3)s2)cc1	NR3A LBD binder 19, dFosB act-1 28 | dFosB act-2 inactive
NS(=O)(=O)c1ccc(N/N=C/c2ccccc2C(=O)O)c([N+](=O)[O-])c1	none
c1ccc(OCCSc2nc3ccccc3o2)cc1	none
COc1cc(OC)cc(C(=O)Nc2cccc(-c3ccc(N4CCOCC4)nn3)c2)c1	dFosB act-1 20 | dFosB act-2 inactive
O=C(CSc1nnc(NC(=O)c2ccco2)s1)Nc1ccc(F)cc1F	dFosB act-1 20 | dFosB act-2 inactive
COc1ccc(NC(=O)Nc2cc(C)ccc2F)cc1	none
Cc1ccc(NC(=O)CCC(=O)NNC(=O)COc2cccc3ccccc23)c(C)c1	dFosB act-1 33 | dFosB act-2 inactive
COc1ccc(NC(=O)CCn2c(=S)[nH]c3ccccc3c2=O)cc1OC	dFosB act-1 24.3 | dFosB act-2 inactive
Cc1cc(C(=O)N/N=C\c2ccc(COc3ccc([N+](=O)[O-])cc3)o2)ccc1[N+](=O)[O-]	dFosB act-1 36 | dFosB act-2 inactive
CC(C)Cn1cnc2c(Sc3c([N+](=O)[O-])ncn3C)nc(N)nc21	none (no result: TPT1 inhibitor, EBNA-1 inh, ZTA counter)
COc1cc2c(cc1NC(=O)CCC(=O)O)oc1ccccc12	none
Cc1ccnc(NC(=O)c2cccc(NC(=O)c3ccc(Cl)c(Cl)c3)c2)c1	dFosB act-1 48 (no result: TPT1 inhibitor, EBNA-1 inh, ZTA counter) | dFosB act-2 inactive
Cc1ccc(NC(=O)CSc2nncn2-c2ccccn2)cc1Cl	dFosB act-1 26 | dFosB act-2 inactive
O=C(Nc1nc2c(s1)CN(Cc1ccccc1)CC2)C1CCCC1	dFosB act-1 24 | dFosB act-2 inactive
O=C(COC(=O)c1sc2ccccc2c1Cl)NC1CCCCC1	none
Cc1cc(C)cc(-n2nnnc2SCC(=O)Nc2nc(-c3ccc(F)cc3)cs2)c1	none (no result: NR3A LBD binder)
Cc1ccc2nc(NC(=O)c3ccc4ncsc4c3)sc2c1	NR3A LBD binder 18, dFosB act-1 22 | dFosB act-2 inactive
CCCCn1c(N)c(N(CCOC)C(=O)C2CC(=O)N(c3ccc(CC)cc3)C2)c(=O)[nH]c1=O (stereo unspecified)	none (no result: TPT1 inhibitor, EBNA-1 inh)
Cc1cc2occ(CC(=O)N(C)CC(=O)Nc3c(C)cccc3C)c2cc1C	none
O=C(NCc1ccco1)c1ccc2c(=O)n(-c3ccccc3)c(=S)[nH]c2c1	dFosB act-1 35.3 | dFosB act-2 inactive
Cc1cccc(C)c1NC(=O)CCCn1nc(C)c2c(C)n(-c3ccccc3)nc2c1=O	dFosB act-1 19.3 | dFosB act-2 inactive
O=C(OCC(=O)c1ccc(Cl)s1)c1cnccn1	none
COc1cc(S(=O)(=O)N2CCN(C(=O)c3cccs3)CC2)ccc1NC(C)=O	none (no result: NR3A LBD binder, TPT1 inhibitor, EBNA-1 inh, ZTA counter, dFosB act-1)
O=c1c(Cc2ccccc2)c(O)ccn1Cc1ccc2c(c1)OCO2	dFosB act-1 37 | dFosB act-2 inactive
Cc1ccc(C)c(NC(=O)C(Sc2nc3ccc(C)cc3[nH]2)c2ccccc2)c1 (stereo unspecified)	none
COc1ccc(/C=N/NS(=O)(=O)c2ccccc2)cc1OS(=O)(=O)c1ccccc1	none
CC(OC(=O)[C@@H]1CCCN1C(=O)c1cccs1)C(=O)Nc1cccc([N+](=O)[O-])c1 (stereo partly specified)	none (no result: TPT1 inhibitor, EBNA-1 inh, ZTA counter)
COc1ccccc1/C=C/C(=O)NC(=S)Nc1ccc(S(=O)(=O)N(C)c2ccccc2)cc1	dFosB act-1 24 | dFosB act-2 inactive
O=C(O)c1ccc(/C=N/Nc2ccc(S(=O)(=O)N3CCCC3)cc2[N+](=O)[O-])cc1	none
COc1cccc(NC(=O)Nc2cc(C)ccc2OC)c1	none
CCOc1ccc(CNC(=O)C2CCN(c3nnc(C)c4c(C)n(-c5ccc(C)cc5)nc34)CC2)cc1	dFosB act-1 78.2 (not shown: Rpn11 inh) | dFosB act-2 inactive
Cc1ccc(NC(=O)Cc2nc(CCl)cs2)cc1	none
COc1ccc(/C=N/n2c(=O)[nH]c3c([nH]c4ccc(Br)cc43)c2=O)cc1CN1CCOCC1	dFosB act-1 28 | dFosB act-2 inactive
CCOC(=O)c1cc(-c2ccc(N3CCOCC3)cc2)nn1-c1ccccc1	none
CCOc1cccc(-c2c(C(=O)N/N=C/c3ccc(Br)cc3)nnn2-c2nonc2N)c1	NR3A LBD binder 17, dFosB act-1 29 | dFosB act-2 inactive
CCC(=O)NC(=S)Nc1ccc(NC(=O)c2cc3ccccc3o2)c(OC)c1	dFosB act-1 67 | dFosB act-2 inactive
